Drawing on PubChem BioAssay (NCI), this text covers growth for nine molecules.

Molecules are shown by their SMILES. About 83,000 compounds went through this panel and 20% of them were active in at least one assay; those are over-represented in the sample as a whole.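 Negative percent growth values reflect cell death: -40 means 40% of the cells present at the start died, and -100 means all died.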 Values without a mark were called inactive. Activity calls are given as the source filed them. The calls were made as follows: active = growth percent below 10; inactive = the rest.

Assay in all cases: NCI-60 one-dose screen, 48 h (100 = growth as untreated, 0 = no growth, -100 = all killed)
What all share (settings): 10 µM

The subject of assay [1] is RPMI-8226 leukemia.
For assay [2], the system named is OVCAR-8 ovarian.
Assay [3] has as its system OVCAR-5 ovarian.
The test system of assay [4] is OVCAR-4 ovarian.
For assay [5], the system named is SK-OV-3 ovarian.
Assay [6] concerns IGROV1 ovarian.
Assay [7] deals with OVCAR-3 ovarian.
Assay [8] relates to HS 578T breast.
The test system of assay [9] is NCI/ADR-RES ovarian.
Assay [10] has as its system T-47D breast.
Assay [11] concerns BT-549 breast.
The test system of assay [12] is MDA-MB-435 melanoma.
Assay [13] concerns SW-620 colon.
Assay [14] relates to MCF7 breast.
The subject of assay [15] is HCT-116 colon.
Assay [16] deals with HCC-2998 colon.
Assay [17] deals with KM12 colon.

Take `COc1ccc(/C=C2/CN(C(=O)c3ccccc3F)C/C(=C\c3ccc(OC)cc3)C2=O)cc1`: the growth in assay [1] is -19% (active); in assay [2], 19%; in assay [3] it was 106%; in [4], 61.3%; in assay [5], 76.7%; in assay [6], 30.6%. The growth in assay [7] was 26.9%; in [8], 38.9%; in assay [9], 50.4%; in [10] it was 62.7%; in [11], 37%; in assay [12], -46.2% (active). Also, the growth is -42.3% (active) in assay [13], 8.16% (active) in assay [14], -62.6% (active) in [15] and -73.1% (active) in assay [16].

`N=C(N)c1ccc(-c2ccc(-c3ccccc3)o2)nc1`: the growth in [1] was 38.6%; in [2] it was 92.6%; in [3], 85%; in assay [4] it was 75.3%; in assay [5] it was 100%; in [6], 95.7%. The growth in assay [7] is 106%; in assay [8] it was 131%; in [9], 100%; in [10] it was 81.5%; in [11], 101%; in [12], 81.4%. Further, the growth in assay [13] is 86.7%; in [14], 72.3%; in [15] it was 76.6%; in assay [16] it was 27.5%.

With `COc1ccc(C(=O)/C=C/c2cc(-c3cc(OC)c(OC)c(OC)c3)n[nH]2)cc1`, the growth is -38.8% (active) in [1]; 16.1% in [2]; 47.8% in [3]; 45.6% in assay [4]; 25.7% in assay [5]; 43.2% in assay [6]. In addition, the growth in assay [7] is 11.1%; in assay [8], 71.3%; in [9] it was 25.9%; in [10], 13.6%; in [11], 14.4%; in assay [12] it was 15.6%. Also, the growth was -37.6% (active) in assay [13]; 16.5% in [14]; -76.3% (active) in assay [15]; 91.3% in assay [16]; -60.1% (active) in assay [17].

For the molecule `CC(C)(C)c1ccc(N2CSC(=S)N(c3ccc(C(C)(C)C)cc3)C2)cc1`, the growth in assay [1] is 76.5%; in [2], 107%; in assay [3], 101%; in assay [4], 98.3%; in assay [5], 94.1%; in [6] it was 55.3%. For the same molecule, the growth is 109% in [7]; 112% in assay [8]; 96.1% in assay [9]; 81.4% in [10]; 98.9% in [11]; 99.7% in assay [12]. The growth is 106% in assay [13]; 91.7% in [14]; 91.8% in [15]; 96.4% in [16]; 96.7% in [17].

With `COc1ccc2c(c1)O/C(=C\c1ccc([N+](=O)[O-])s1)C2=O`, the growth in [1] is 1.62% (active); in assay [2], 0.767% (active); in assay [3], 61.4%; in assay [4], -32.2% (active); in [5], 60.2%; in assay [6], -29.4% (active). In addition, the growth was -30.5% (active) in [7]; 18.3% in assay [8]; 54.5% in assay [9]; 16% in [10]; 7.31% (active) in assay [11]; 51.7% in [12]. Also, the growth in [13] is -56.3% (active); in assay [14] it was 21.4%; in assay [15], -23.4% (active); in [16], 11.9%; in assay [17], 5.98% (active).

For `COc1ccc2c(c1)O/C(=C\c1ccc([N+](=O)[O-])o1)C2=O`, the growth in [1] is -10.7% (active); in assay [2], -8.18% (active); in [3], 12.4%; in assay [4], -1.31% (active); in [5], 67.6%; in assay [6] it was -14.2% (active). The growth was -8.36% (active) in assay [7]; 21.4% in assay [8]; 16% in assay [9]; -0.109% (active) in assay [10]; -50% (active) in assay [11]; -72.5% (active) in [12]. Also, the growth was -53.8% (active) in assay [13]; 2.06% (active) in assay [14]; -39% (active) in assay [15]; -26.8% (active) in [16]; -11.5% (active) in assay [17].

With `COc1ccc(-c2cc(/C=C3\C(=O)Nc4ccc(OC)cc43)[nH]n2)cc1`, the growth was 20.6% in assay [1]; 48.8% in assay [2]; 82.5% in assay [3]; 79.8% in [4]; 33.6% in assay [5]; 31.8% in assay [6]. For the same molecule, the growth is 2.64% (active) in [7]; 14% in assay [8]; 21.7% in assay [9]; 47.3% in assay [10]; 61.5% in assay [11]; -25.1% (active) in assay [12]. In addition, the growth in assay [13] was 19.3%; in assay [14], 7.36% (active); in [15], 25.3%; in assay [16], 52.8%; in assay [17], 8.99% (active).

In the case of `CC(C)(C)c1cc(Br)cc(C(C)(C)C)c1O`, the growth in assay [1] was 93.9%; in [2] it was 103%; in [3], 111%; in assay [4] it was 112%; in [5], 101%; in [6], 115%. For the same molecule, the growth in assay [7] is 108%; in assay [8], 120%; in [9] it was 107%; in assay [10], 99.8%; in [11], 111%; in assay [12], 95.8%. Moreover, the growth was 112% in assay [13]; 99% in assay [14]; 104% in assay [15]; 103% in assay [16]; 105% in assay [17].

As for `Clc1ccc2c(NCCCNc3nccc(Nc4ccc(Br)cc4)n3)ccnc2c1`, the growth in assay [1] is -59.9% (active); in assay [2], -65.2% (active); in assay [3], 15.3%; in [4], -9.2% (active); in assay [5] it was -44.1% (active); in assay [6], 24.2%. Further, the growth in [7] was -22.8% (active); in assay [8], -56% (active); in assay [9] it was 0.467% (active); in assay [10], -56.2% (active); in assay [11] it was 4.45% (active); in assay [12] it was -88.3% (active). The growth in assay [13] was -74.4% (active); in [14], -98.8% (active); in assay [15] it was -97.5% (active); in [16] it was -91.4% (active); in assay [17] it was -48.6% (active).
